# Assay results as given in publication PMC4336329 (PLoS ONE, 2015).
# The whole screen tested about 310,000 compounds, of which about 14,000 (4.5%) showed an effect of 50% or more. The effect is printed as a negative number. The sample as a whole holds a higher share of strong results than the screen did.
# Biological target: human ether-à-go-go-related gene (hERG) potassium channel (human, UniProt Q12809)
# Assay: primary screen, population patch clamp on CHO cells stably expressing hERG; higher = less effect of the substance
# 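Also: peak tail current of the secondary pulse compared with the same well before compound.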
# human ether-à-go-go-related gene (hERG) potassium channel, sequence (Q12809 whole entry, looked up): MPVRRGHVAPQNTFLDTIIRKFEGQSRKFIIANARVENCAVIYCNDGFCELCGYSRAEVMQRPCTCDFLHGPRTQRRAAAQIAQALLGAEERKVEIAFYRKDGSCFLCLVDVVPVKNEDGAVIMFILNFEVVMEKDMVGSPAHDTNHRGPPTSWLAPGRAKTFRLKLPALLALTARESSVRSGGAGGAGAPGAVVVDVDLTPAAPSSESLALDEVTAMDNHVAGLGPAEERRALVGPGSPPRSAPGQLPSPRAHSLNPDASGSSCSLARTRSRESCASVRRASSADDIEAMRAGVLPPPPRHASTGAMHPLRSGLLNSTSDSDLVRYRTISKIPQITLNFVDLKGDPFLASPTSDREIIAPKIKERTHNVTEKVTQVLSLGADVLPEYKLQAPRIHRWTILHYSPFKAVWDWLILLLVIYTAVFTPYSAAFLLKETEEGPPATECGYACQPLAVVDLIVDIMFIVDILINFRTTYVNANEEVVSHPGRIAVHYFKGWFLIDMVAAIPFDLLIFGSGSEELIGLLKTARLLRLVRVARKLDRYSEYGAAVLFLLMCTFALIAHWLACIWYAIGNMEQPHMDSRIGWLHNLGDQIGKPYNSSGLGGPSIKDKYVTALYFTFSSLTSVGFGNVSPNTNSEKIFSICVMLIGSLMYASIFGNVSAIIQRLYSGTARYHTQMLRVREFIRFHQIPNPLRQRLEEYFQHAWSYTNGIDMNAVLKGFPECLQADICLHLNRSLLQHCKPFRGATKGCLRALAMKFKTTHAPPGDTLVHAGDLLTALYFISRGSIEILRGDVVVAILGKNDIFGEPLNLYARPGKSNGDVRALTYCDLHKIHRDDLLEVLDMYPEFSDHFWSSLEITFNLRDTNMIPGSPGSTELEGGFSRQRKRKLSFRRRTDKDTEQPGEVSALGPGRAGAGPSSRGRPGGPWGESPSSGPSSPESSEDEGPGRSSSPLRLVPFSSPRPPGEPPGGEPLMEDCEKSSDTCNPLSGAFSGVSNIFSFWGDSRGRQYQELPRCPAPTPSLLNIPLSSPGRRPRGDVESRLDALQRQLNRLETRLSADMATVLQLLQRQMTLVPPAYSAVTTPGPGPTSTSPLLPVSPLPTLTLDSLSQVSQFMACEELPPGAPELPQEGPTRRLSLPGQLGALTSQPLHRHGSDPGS
row,SMILES,"hERG current change (%, negative = inhibition) at 10uM [%]"
1,CSc1nsc(SCC(=O)NCc2ccc(C)cc2)n1,10.1
2,COc1ccc(N2CCN(CC(=O)N3N=CCC3c3ccccc3)CC2)cc1 (centres unmarked),-2.49
3,CCn1c(CNC(=O)COc2ccc(C(C)C)cc2)nnc1SCC(=O)Nc1cc(F)ccc1C,-65.7
4,OC(CNCc1ccc2c(c1)OCO2)COc1ccccc1 (centres unmarked),-5.74
5,CCCOC(=O)c1cccc(NC(=O)C(C)(C)C)c1,1.43
6,COc1ccc(NC(=O)CSc2nc3ccccc3c(=O)n2CCCN2CCC(C)CC2)c(OC)c1,-81.6
7,CC(C)N(C(=O)CSc1nc2ccccc2n1Cc1ccc(F)cc1)C(C)C,-27.3
8,Cc1ccc(C(C(=O)NC(C)(C)C)N(CCCN2CCOCC2)C(=O)c2ccc(-c3ccccc3)[nH]2)o1 (centres unmarked),-76.5
9,CCN(CC(=O)NCc1ccc(F)cc1)C(=O)c1cccnc1SC,-62.9
10,O=C(CN1CCN(S(=O)(=O)c2ccccc2)CC1)Nc1ccc([N+](=O)[O-])cc1,-73.4
11,Cc1[nH]c2ccccc2c1/C=N/Nc1ccc([N+](=O)[O-])cc1,3.95
12,O=C1C=C(NCc2ccccc2)C2(CCCCC2)O1,0.0967
13,Cc1ccccc1/C=N/NC(=O)Cc1ccc(Cl)cc1,17
14,CCC(C)n1c(SCC(=O)/C(C#N)=C(\C)N)nc2ccccc2c1=O (centres unmarked),-15.3
15,CCOC(=O)CSc1ccc2nnc(-c3ccncc3)n2n1,-31.4
16,O=C(c1ccncc1)N1CCN(S(=O)(=O)c2cccc(F)c2)CC1,7.6
17,COCCCn1c(SCC(=O)NC2CCCCC2)nc2ccccc2c1=O,-16.9
18,C=CCN1C(=O)/C(=C/c2ccc(OC)cc2)S/C1=N/c1nccs1,13.4
19,Cc1cc(C)nc(/N=C2\NC(=O)CC(C(=O)O)N2CCc2c[nH]c3ccccc23)n1 (centres unmarked),12.8
20,COCCCNC(=O)Cn1cc2c(n1)CCC(C)C2 (centres unmarked),1.99
21,CC1CCC[C@H](O)CCCCCc2cc(O)cc(O)c2C(=O)O1 (some centres unmarked),5.64
22,O=C(NCc1ccccc1)C(C(=O)c1ccc(F)cc1)n1ccccc1=O (centres unmarked),-0.0984

row,SMILES,"hERG current change (%, negative = inhibition) at 10uM [%]"
1,OCCCNc1nccc(-c2cc(Nc3cccc(Cl)c3)ncn2)n1,9.69
2,Cc1cc(C)c(C)c(S(=O)(=O)NCCN2CCOCC2)c1C,-9.48
3,OC(COc1cccc(OCC(O)CN2CCCC2)c1)CN1CCCC1 (centres unmarked),-2.86
4,COc1ccc(CNCCc2ccc([N+](=O)[O-])cc2)c(OC)c1OC.O=C(O)C(=O)O,-68.9
5,CC(=O)N1CCC(N(CCN2CCOCC2)C(=S)Nc2cccc(C)c2)CC1,0.988
6,O=S(=O)(N1CCOCC1)N1CCCN(S(=O)(=O)N2CCOCC2)CC1,5.76
7,C[C@H](C(=O)NCc1ccccc1)C(=O)c1ccccc1,18
8,CC1=C(C(N)=O)C(c2ccccc2[N+](=O)[O-])n2ncnc2N1 (centres unmarked),7.69
9,Cc1ccccc1C(=O)NCCN1CCOCC1.Cl,6.78
10,Cl.O=C(CCN1CCN(c2ccccc2F)CC1)c1ccc(Br)cc1,-84.5
11,CN1CCN(S(=O)(=O)c2cccc(C(=O)Nc3cc(Cl)ccc3N3CCOCC3)c2)CC1,-42.3
12,C/C(=N/NS(=O)(=O)c1cccc([N+](=O)[O-])c1)c1c[nH]c2ccccc12,13
13,COc1ccc(C(C)=O)cc1COC(=O)c1ccc(N)c([N+](=O)[O-])c1,35.1
14,COc1ccc2[nH]c(=O)c(CN(Cc3ccccc3)Cc3nnnn3CC3CCCO3)cc2c1 (centres unmarked),-4.75
15,CCN1CCN(CCCNC(=O)c2ccc3c(c2)N(Cc2ccccc2)CCS3)CC1,-39.3
16,O=C(NCCN1CCOCC1)C(=O)NCc1ccc2c(c1)OCO2,22.8
17,O=C(Nc1cccc(Cl)c1)OCCOc1ccccc1,23
18,COc1ccc(OC)c(-c2cc(C(=O)N/N=C(\C)c3cccnc3)c3ccccc3n2)c1,-65.5
19,COc1ccc(-c2noc(CSc3nnc(-c4ccccc4)n3C)n2)cc1,-32.8
20,CCN(CC)N=Nc1cccc(NC(C)=O)c1,0.363
21,O=C(Cn1nc(Cl)nc1Cl)c1ccc([N+](=O)[O-])cc1,1.69
22,CCN(CC)CCC(c1ccc2c(c1)OCO2)c1c(OC)cc(OC)c2c(-c3ccccc3)cc(=O)oc12 (centres unmarked),-65.4

row,SMILES,"hERG current change (%, negative = inhibition) at 10uM [%]"
1,Cl.O=C(c1ccco1)N(CCCN1CCOCC1)c1nc(-c2ccc(Cl)cc2)cs1,-13.4
2,C#CCNC(=O)C1=C[C@@H](c2ccc(C(F)(F)F)cc2)C[C@@H](OCCCCO)O1,-53.8
3,CCOc1ccc(NC(=S)NCCCN2CCN(C3CCCCC3)CC2)cc1,-47.2
4,COc1ccc(CN2CCN(c3ccccc3OC)CC2)c(OC)c1.O=C(O)C(=O)O,-64.2
5,O=c1cc(CN2CCN(S(=O)(=O)c3ccccc3)CC2)nc2ccc(Cl)cn12,-56
6,CCCCc1cc(=O)oc2cc(C)cc(OCC(=O)NCc3ccccn3)c12,-56.4
7,COc1cccc(CNC(C)(C)CO)c1OCc1ccc(Cl)cc1.Cl,-56.6
8,CC1CCCCN1C(=O)c1c([N+](=O)[O-])cnn1C (centres unmarked),18.7
9,O=C(O)CN1C(=O)Nc2ccc(Br)cc2C1c1ccccc1 (centres unmarked),-3.51
10,COc1ccc(-c2cc3c(=O)n(CC(=O)NCCCN4CCC(N5CCCCC5)CC4)ncn3n2)cc1,21.5
11,O=C1CC(N2CCN(Cc3ccc(Cl)cc3)CC2)C(=O)N1CCc1ccccc1 (centres unmarked),-37.4
12,CC(=O)Nc1ccc(S(=O)(=O)N(C)CC(=O)OCC(=O)Nc2ccc3c(c2)OCO3)cc1,9.31
13,COC(=O)c1ccccc1Oc1nc(Cl)cc(OC)n1,-12.1
14,O=C(Nc1cc(S(=O)(=O)N2CCOCC2)ccc1N1CCCC1)c1ccc(F)cc1,-82.3
15,O=P(NS(=O)(=O)c1ccc(Br)cc1)(Oc1ccccc1)Oc1ccccc1,12.2
16,O=C(Nc1ccc(Cl)c(Cl)c1)N1CCC(N2CCCCC2)CC1,-63.5
17,O=C(NCc1ccc(F)cc1)C(c1ccc(F)cc1)N(C(=O)c1csnn1)C1CC1 (centres unmarked),9.3
18,O=C(CCN1CCN(Cc2ccccc2)CC1)NNC(=O)Nc1cccc(Cl)c1,-47
19,CC1CCN(C(=O)COC(=O)c2ccc(=O)n(Cc3ccccc3)n2)CC1,-0.635
20,Brc1cccc(CNCCc2ccc3c(c2)OCO3)c1.O=C(O)C(=O)O,-24.9
21,O=c1[nH]c(/C=C/c2ccc3c(c2)OCO3)c([N+](=O)[O-])c(=O)[nH]1,45.8
22,O=C(CCCC(=O)N/N=C\c1ccccn1)N/N=C\c1ccccn1,2.44

row,SMILES,"hERG current change (%, negative = inhibition) at 10uM [%]"
1,CCOc1cc(S(=O)(=O)NCc2ccccc2)c(OCC)cc1-n1cnnn1,-14.3
2,CCCN(C(=O)c1c(-c2ccccc2)noc1C)c1c(N)n(Cc2ccccc2)c(=O)[nH]c1=O,1.43
3,Cc1cc2c(c(N)n1)c(=O)oc1ccccc12,13.9
4,Cc1ccc2c(CC(=O)OC(C)C(=O)Nc3ncc(Cl)cc3Cl)coc2c1 (centres unmarked),-28.2
5,CC(CCc1ccccc1)NC(=O)CNC(=O)COc1ccccc1 (centres unmarked),-0.873
6,CN1CCN(C(=O)/C=C\c2ccc(Cl)cc2)CC1,-41
7,CCCCNC(=O)CNC(=S)N(CCCN1CCOCC1)Cc1cccs1,-27.4
8,N/C(=N\OC(=O)c1ccccc1Br)c1ccc([N+](=O)[O-])cc1,-14.4
9,Cc1ccc(C(=O)NCCOc2ccc(Cl)cc2)cc1,1.42
10,CCN(C(=O)CSc1nc2ccccc2o1)C1CCS(=O)(=O)C1 (centres unmarked),-3.25
11,COc1ccc(NC(=S)N(CCCN2CCOCC2)Cc2ccco2)cc1,-7.89
12,Oc1ccccc1CNc1nc2ccccc2n1CCN1CCCCC1,-2.31
13,O=C(COc1cccc2c1CCN(Cc1ccccc1F)C2=O)N1CCCCC1,-43.4
14,CC(C)c1nnc(NC(=O)CC(C)c2ccccc2)s1 (centres unmarked),1.39
15,Cc1cc(NS(=O)(=O)c2ccc(NC(=O)c3c(F)c(F)c(F)c(F)c3F)cc2)nc(C)n1,4.63
16,Cc1cc2n(n1)C(c1sccc1C)Nc1ccccc1-2 (centres unmarked),-15.9
17,c1ccc(-c2nnc3ccc(N4CCCC4)nn23)cc1,7.51
18,COc1cccc(CC2(CO)CCCN(Cc3cn[nH]c3-c3cc(C)ccc3C)C2)c1 (centres unmarked),-59.2
19,O=C(COC(=O)c1ccc(F)cc1F)NCCNC(=O)COC(=O)c1ccc(F)cc1F,16.8
20,Nc1ncncc1-c1ccc([N+](=O)[O-])cc1,-9.28
